Test [1] has as its target Arylsulfatase A (Homo sapiens) (UniProt P15289). The test can be described thus: qHTS screen for enhancers of Arylsulfatase A (ASA1): LOPAC Validation Assay (AID 720538). Put shortly:
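SV40-transformed fibroblasts from an MLD patient (ASA-I179S) were treated with compound for 48 h at 37 C. They were then lysed with 0.5 mM pNCS substrate (final) for 14 h at room temperature and stopped with NaOH; signal read by fluorescence (Ex 525/Em 598 nm), with increase denoting enhanced activity.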

Test [2] in a line: qHTS for compounds that reverse cellular toxicity of Amyloid beta (A-beta) peptide in yeast: LOPAC Validation Assay (AID 720559).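 Note: plate controls were DMSO for no effect and equimolar ferric chloride plus clioquinol rescue for full effect.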 In short, it runs like this: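 Yeast expressing toxic A-beta grown with pinned compounds at 30 C for 48 hr. Growth measured as absorbance at 600 nm; data normalized to DMSO and to an equimolar FeCl3/clioquinol mixture as positive control.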
A short description of test [3]: qHTS for Activators of Parkin Expression: LOPAC Validation Assay (NLuc Reporter) (AID 720572;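 note: 0% = DMSO and 100% = positive control compound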). Put shortly:
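Cells harboring the Parkin-promoter coincidence reporter were treated for 24 h at seven concentrations. NLuc output was measured sequentially after the FLuc channel and scaled between DMSO and positive control values.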

Test [4] in a line: qHTS assay for small molecule agonists of the antioxidant response element (ARE) signaling pathway measured by Nrf2-dependant transcriptional activity (AID 720636; active = well fitted curve in the direction sought with a large enough effect in the repeat runs; an effect the other way counts as inactive or inconclusive;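 note: HepG2 cells with an ARE-driven luciferase reporter; % of control where 0% means no effect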). Put shortly:
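Nrf2-dependent transcription is measured in ARE-luc HepG2 cells: compound is applied for 16 hr at 37 C after a 6 hr attachment period, and luciferase activity is quantified by luminescence using ONE-Glo.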

Test [5] can be described thus: qHTS assay for small molecule agonists of the antioxidant response element (ARE) signaling pathway measured by Nrf2-dependant transcriptional activity - cell viability counter screen (AID 720653; active = well fitted curve in the direction sought with a large enough effect in the repeat runs; an effect the other way counts as inactive or inconclusive; note: % is set by controls: 0 for no effect and ±100 for the full control effect). The settings on record: ARE-bla HepG2 viability, CellTiter-Glo ATP luminescence, 16 h; max response: stronger effect = lower value. In short, it runs like this: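 ARE-bla HepG2 cells (2,000/well) rested 5 hrs at 37C/5% CO2, then exposed to compounds in DMSO for 16 hrs. Viability was read in the same wells as intracellular ATP by luminescence, 30 min at room temperature after reagent addition.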

The target of test [6] is T1, Hexokinase-4 (Homo sapiens) + Glucokinase regulatory protein (Homo sapiens) (UniProt P35557+Q14397). Description: qHTS assay for inhibitors of recombinant human GCK-GKRP interaction: Diaphorase-coupled assay (AID 743205). In short, it runs like this: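 Compounds pre-incubated 20 min with substrate, then 10 nM GST-GCK with 10 nM FLAG-GKRP added. GCK activity coupled via G6PDH and diaphorase to resorufin (5 mM glucose, 0.4 mM ATP, 0.15 mM NADP+, pH 7.6), read kinetically over 30 minutes at Ex 525/Em 590 nm.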

Test [7] deals with T1, Hexokinase-4 (Homo sapiens) + Glucokinase regulatory protein (Homo sapiens). The test can be described thus: qHTS assay for inhibitors of recombinant human GCK-GKRP interaction: ADP-Glo assay (AID 743206).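 Note: plate controls were DMSO plus enzyme for no effect and no enzyme for full effect.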 Put shortly: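 Pin-transferred compounds meet a 15 nM GST-GCK/15 nM FLAG-GKRP/2 uM S6P mix (dispense concentrations). ATP is then added to 0.4 mM final with 5 mM glucose, and the reaction runs 60 min at room temperature. ADP is quantified luminescently.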

The target is the same in test [8]. The test can be described thus: qHTS assay for inhibitors of recombinant human GCK-GKRP interaction: HTRF assay (AID 743207).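 Note: 0% = DMSO with GCK present and -100% = DMSO wells lacking GCK.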 Put shortly: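 HTRF binding of 5 nM GST-GCK and 5 nM FLAG-GKRP with 2 uM S6P in pH 7.1 Hepes buffer (MgCl2, KCl, DTT, Tween 20, BSA). Anti-FLAG XL665 and anti-GST donor added, 60 min at room temperature; 665/615 nm read, normalized to with- and without-GCK controls.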

The nature of test [9]: qHTS Assay for Identifying Gametocytocidal Compounds (AID 743244).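 For max response: % is set by controls: 0 for no effect and ±100 for the full control effect; actives lower the fluorescent signal which means gametocytes are killed.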 Note: potency is the fitted concentration of half-maximal effect. The settings on record: P. falciparum 3D7 stage III-V gametocytes, alamarBlue, 72 h; max response: stronger effect = lower value. Put shortly: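 Fluorescence at Ex 525/Em 598 nm, recorded 24 h after alamarBlue addition, reports residual metabolic activity of 3D7 gametocytes (stages III–V) following 72 h compound exposure at 37 °C, 5% CO2.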

Test [10] in a line: qHTS assay for cell viability of HEK293 cells (AID 743288). Note: % is set by controls: 0 for no effect and ±100 for the full control effect; nearly all actives have a fitted effect of over 50% in size. Particulars: ATP luminescence (CellTiter-Glo), 18 h; max response: stronger effect = lower value. Put shortly: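 Steps: plate 2,000 parental HEK293 cells per well; incubate ≥5 h, 37 C; add compounds in DMSO; incubate 18 h, 37 C; add CellTiter-Glo; wait 30 min at room temperature; read luminescence.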
Test [11] in a line: qHTS assay for cell viability of the p53RE-bla HCT-116 cell line (AID 743292). Note: % is set by controls: 0 for no effect and ±100 for the full control effect; nearly all actives have a fitted effect of over 55% in size. Put shortly: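 ATP-based luminescence, 16 h compound exposure at 37 C, p53RE-bla HCT-116 cells at 4,000/well.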
Test [12] in a line: qHTS profiling of the MIPE4 collection as inhibitors of Plasmodium falciparum (3D7) proliferation (AID 743344; call rule not given here;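 note: scaled between DMSO vehicle wells and 0.29 µM artemisinin as full inhibition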). Particulars: P. falciparum 3D7 in erythrocytes, SYBR Green DNA fluorescence, 72 h; at 28.5 µM (top of the series) unless noted. Put shortly:
(§1)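 Parasite DNA was quantified by SYBR Green I fluorescence (ex 485, em 535 nm) after overnight lysis in saponin/Triton buffer at room temperature. Cultures at 0.3% parasitemia and 2.5% hematocrit were first exposed to compound for 72 h at 37 C; signals were normalised to artemisinin (0.29 uM) and vehicle wells.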

Test [13] is described as follows: qHTS profiling of the MIPE4 collection as inhibitors of Plasmodium falciparum (DD2) proliferation (AID 743345; call rule not given here). Particulars: P. falciparum Dd2 in erythrocytes, SYBR Green DNA, 72 h; at 28.5 µM (top of the series) unless noted. Put shortly:
as §1

The nature of test [14]: qHTS profiling of the MIPE4 collection as inhibitors of Plasmodium falciparum (DD2) proliferation (Rep 2) (AID 743346; call rule not given here). Particulars: P. falciparum Dd2 in erythrocytes, SYBR Green DNA, 72 h; at 28.5 µM (top of the series) unless noted. Put shortly:
as §1

Test [15] can be described thus: qHTS for small molecule inhibitors of Yes1 kinase: Counter Assay (AID 686950).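 Note: no kinase present so only ADP-Glo detection of a fixed ADP amount is tested; luminescence from ADP-Glo reporting ADP in a fixed ATP and ADP mixture; 0% = DMSO wells with ATP plus ADP and -100% = ATP-only wells without ADP.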 In short, it runs like this: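 Measuring interference with ADP-Glo, the assay ran 60 min at room temperature on an ATP/ADP mix lacking enzyme. Values were normalized to ATP-plus-ADP (maximum) and ATP-only (minimum) DMSO controls.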
Test [16] in a line: qHTS profiling for inhibitors of Plasmodium falciparum (3D7) proliferation (AID 743322).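 Note: infected erythrocytes exposed to compound for 72 h before lysis; 100% = DMSO vehicle wells and 0% = 0.29 µM artemisinin.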 The settings on record: P. falciparum 3D7 proliferation, at 28.7 µM (top of the series). Put shortly: as §1
A short description of test [17]: qHTS profiling for inhibitors of Plasmodium falciparum (DD2) proliferation (AID 743323; call rule not given here). Particulars: at 28.7 µM (top of the series), lower = more inhibition. Put shortly:
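P. falciparum Dd2-infected erythrocytes (0.3% parasitemia, 2.5% hematocrit) exposed 72 h at 37 C, 5% CO2. Lysis with SYBR Green, overnight at room temperature, fluorescence 485/535 nm; normalized to 0.29 uM artemisinin and DMSO.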

Test [18] can be described thus: qHTS profiling for inhibitors of Plasmodium falciparum (HB3) proliferation (AID 743324).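 Note: 100% = DMSO vehicle wells and 0% = artemisinin-treated control wells.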 The settings on record: Plasmodium falciparum HB3 blood-stage proliferation; at 28.7 µM (top of the series). In short, it runs like this: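 SYBR Green fluorescence (485 ex/535 em) of lysed cultures, incubated overnight at room temperature in the dark, quantifies parasite DNA. Infected erythrocytes at 0.3% parasitemia and 2.5% hematocrit were exposed 72 h; values normalized to DMSO and 0.29 uM artemisinin controls.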

The nature of test [19]: qHTS for Activators of Parkin Expression: LOPAC Validation Assay (FLuc Reporter) (AID 720573;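 note: 0% = DMSO and 100% = positive control compounds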). Put shortly: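 Neuronal cell line stably expressing FLuc/NLuc coincidence reporter under the Parkin promoter, 1,500 cells/well, dosed 24 h after seeding in 7-point series for 24 h at 37 C. FLuc luminescence read; normalized to DMSO and positive control (100%).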

Eight compounds from PubChem BioAssay (NCATS) can be followed below.

Several values for one entry are separate records, joined by “and”; a condition that tells them apart may be missing. Identical values can stand only once. Inconclusive results are not listed. Activity calls are given as the source filed them. Unless noted, calls come from the whole dose curve; as a rule, active = well fitted curve in the direction sought with a large enough effect; inconclusive = small, poorly fitted or top-dose-only effect, or another doubt; inactive = no such curve, though single readings can be large; an effect the other way counts as inactive or inconclusive.

Chain of Arylsulfatase A (Homo sapiens) (P15289 whole entry, looked up): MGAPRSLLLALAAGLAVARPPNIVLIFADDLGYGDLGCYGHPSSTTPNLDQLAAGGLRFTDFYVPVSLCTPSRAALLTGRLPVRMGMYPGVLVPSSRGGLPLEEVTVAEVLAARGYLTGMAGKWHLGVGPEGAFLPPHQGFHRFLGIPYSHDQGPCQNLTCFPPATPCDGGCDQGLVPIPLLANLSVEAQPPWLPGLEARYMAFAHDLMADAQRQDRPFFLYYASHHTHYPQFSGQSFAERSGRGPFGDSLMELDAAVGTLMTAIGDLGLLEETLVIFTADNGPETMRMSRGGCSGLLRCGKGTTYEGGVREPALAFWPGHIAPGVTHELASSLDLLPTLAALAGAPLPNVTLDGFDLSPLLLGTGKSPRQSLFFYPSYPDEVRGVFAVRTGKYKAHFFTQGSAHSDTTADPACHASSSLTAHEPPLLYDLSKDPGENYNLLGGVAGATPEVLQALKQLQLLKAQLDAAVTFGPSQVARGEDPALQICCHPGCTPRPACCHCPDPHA
T1 sequence (P35557 whole entry, looked up): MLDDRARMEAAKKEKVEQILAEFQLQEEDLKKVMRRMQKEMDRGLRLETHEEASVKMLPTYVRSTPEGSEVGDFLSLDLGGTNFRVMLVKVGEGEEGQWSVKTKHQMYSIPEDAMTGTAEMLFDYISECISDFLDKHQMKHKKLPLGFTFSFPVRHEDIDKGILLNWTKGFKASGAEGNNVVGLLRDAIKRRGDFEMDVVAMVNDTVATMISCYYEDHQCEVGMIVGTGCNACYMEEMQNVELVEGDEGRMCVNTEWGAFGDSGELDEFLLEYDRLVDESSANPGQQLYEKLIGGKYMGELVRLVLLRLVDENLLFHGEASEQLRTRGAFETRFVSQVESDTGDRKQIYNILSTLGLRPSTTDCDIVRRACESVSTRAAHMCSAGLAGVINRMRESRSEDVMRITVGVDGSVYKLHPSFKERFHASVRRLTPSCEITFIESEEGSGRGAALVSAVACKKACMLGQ
T1 sequence (Q14397 whole entry, looked up): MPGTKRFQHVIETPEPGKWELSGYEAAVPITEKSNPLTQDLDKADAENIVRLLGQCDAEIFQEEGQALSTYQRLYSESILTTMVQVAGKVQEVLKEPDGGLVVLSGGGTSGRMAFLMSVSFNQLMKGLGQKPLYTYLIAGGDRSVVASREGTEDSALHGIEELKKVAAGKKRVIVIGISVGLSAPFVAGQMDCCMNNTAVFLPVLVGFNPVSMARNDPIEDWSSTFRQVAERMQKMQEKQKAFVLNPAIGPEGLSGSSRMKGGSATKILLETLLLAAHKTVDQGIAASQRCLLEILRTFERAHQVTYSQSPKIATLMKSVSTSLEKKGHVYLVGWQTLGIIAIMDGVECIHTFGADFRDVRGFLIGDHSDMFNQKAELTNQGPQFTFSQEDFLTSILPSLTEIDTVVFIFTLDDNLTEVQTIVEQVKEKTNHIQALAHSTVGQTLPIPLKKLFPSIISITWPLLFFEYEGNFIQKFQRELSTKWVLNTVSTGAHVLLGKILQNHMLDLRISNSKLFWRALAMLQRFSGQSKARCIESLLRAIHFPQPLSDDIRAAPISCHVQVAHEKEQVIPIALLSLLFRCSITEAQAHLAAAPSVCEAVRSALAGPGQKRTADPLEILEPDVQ

In the case of `CC(C)(Oc1ccc(C2CC2(Cl)Cl)cc1)C(=O)O` (centres undefined), the Potency result in test [1], in [6], in test [7], in [8] and in test [11] was “inactive” throughout. Further, the compound was classed as inactive in test [2], in [3] and in test [4]. Besides, the max response is 10.6% (inactive) in test [5]; 2.49% (inactive) and 6.24% (inactive) in test [9]; -8.57% (inactive) in test [10]. For the same compound, the parasite growth, % of DMSO control in test [12] came to 107% [at 57.5 µM]. The parasite growth remaining, % of DMSO control (lower = more inhibition) in test [13] amounted to 105% [at 57.5 µM]. Also, the parasite growth, % of control (lower = inhibition) in test [14] was 92.2% [at 57.5 µM].

For `CC1(CN2CCC(n3c(=O)[nH]c4ccccc43)CC2)OCc2ccccc2-n2cccc21` (centres undefined), the outcome in [15] was inactive. Also, the max response in test [9] is -18.7% (inactive) and -2.64% (inactive). For the same compound, the remaining parasite growth % (stronger effect = lower value) in test [16] came to 21.2%. In [17], this compound displayed an activity, percent of control of 17.6%. The same compound had a remaining proliferation (% of control), lower = more inhibition in test [18] of 0.0183%. In addition, the parasite growth, % of DMSO control in test [12] is 10.9%. The parasite growth remaining, % of DMSO control (lower = more inhibition) in test [13] worked out at 9.37%. Further, the parasite growth, % of control (lower = inhibition) in test [14] was 11%.

In the case of `O=C(c1ccc(OCCN2CCCCC2)cc1)c1c(-c2ccc(O)cc2)sc2cc(O)ccc12`, the Potency entry in [1], in test [19], in test [6], in test [7] and in [8] was “inactive” each time. In addition, the compound was called inactive in [2], in test [3] and in test [4]. In test [12], the parasite growth, % of DMSO control was determined as 7.18%. Also, the parasite growth remaining, % of DMSO control (lower = more inhibition) in test [13] was 32.9%. In test [14], the parasite growth, % of control (lower = inhibition) came to 20.8%.

Take `CCCNCC(O)COc1ccccc1C(=O)CCc1ccccc1` (centres undefined): the Potency result in test [1], in test [6], in test [7] and in test [8] was “inactive” in each case. Moreover, the compound was classed as inactive in test [2] and in [3]. For the same compound, the Potency in [9] was 3.16 µM (active) and 1.78 µM (active). Also, the parasite growth, % of DMSO control in [12] stood at 5.54%. Besides, the parasite growth remaining, % of DMSO control (lower = more inhibition) in test [13] turned out to be 6.97%. Further, in [14], the parasite growth, % of control (lower = inhibition) is 15.6%.

For `Cn1ccc2cc3c(cc21)CCN3C(=O)Nc1cccnc1`, the compound was classed as inactive in test [15], in test [2] and in test [3]. Besides, the Potency entry in test [6], in test [7] and in test [8] was “inactive” throughout. In addition, the max response in test [9] is 16% (inactive) and 23.5% (inactive). In [16], this compound registered a remaining parasite growth % (stronger effect = lower value) of 25%. Besides, the activity, percent of control in test [17] stood at 23%. In [12], this compound returned a parasite growth, % of DMSO control of 23.4%. For the same compound, the parasite growth remaining, % of DMSO control (lower = more inhibition) in test [13] was found to be 72.7%. Moreover, the parasite growth, % of control (lower = inhibition) in [14] came to 13.8%.

As for `CC12CC3CC(C)(C1)CC(N)(C3)C2`, the Potency result in [1], in test [19], in test [6], in [7] and in test [8] was “inactive” throughout. In addition, the outcome in test [2] and in [3] was inactive. Besides, the max response in [9] was 12.5% (inactive). Besides, the parasite growth, % of DMSO control in test [12] came to 176%. Also, the parasite growth remaining, % of DMSO control (lower = more inhibition) in [13] turned out to be 23.6%. The parasite growth, % of control (lower = inhibition) in test [14] came to 122%.

On to `CS(=O)(=O)CCNCc1ccc(-c2ccc3ncnc(Nc4ccc(OCc5cccc(F)c5)c(Cl)c4)c3c2)o1`, for which, in [15], the compound was classed as inactive. For the same compound, the max response in [9] was -3.58% (inactive) and 12% (inactive). Also, in test [16], the remaining parasite growth % (stronger effect = lower value) came out at 0.561%. The activity, percent of control in [17] is 12.2%. Also, the remaining proliferation (% of control), lower = more inhibition in [18] was determined as 1.42%. For the same compound, the parasite growth, % of DMSO control in [12] turned out to be 8.87%. The parasite growth remaining, % of DMSO control (lower = more inhibition) in test [13] was determined as 7.86%. The parasite growth, % of control (lower = inhibition) in test [14] was found to be 51.8%.

On to `Nc1nc2c(ncn2COC(CO)CO)c(=O)[nH]1`, for which the Potency entry in [1], in test [6], in test [7] and in test [8] was “inactive” in each case. For the same compound, the compound was called inactive in test [2] and in [3]. Further, the max response in test [9] was -13.4% (inactive) and 3.21% (inactive). Further, in [12], the parasite growth, % of DMSO control was 91.1%. Besides, the parasite growth remaining, % of DMSO control (lower = more inhibition) in test [13] stood at 92.5%. In addition, the parasite growth, % of control (lower = inhibition) in [14] stood at 84.9%.
